The nature of assay [1]: qHTS assay for small molecules that induce genotoxicity in human embryonic kidney cells expressing luciferase-tagged ATAD5 (AID 651632). Also: nearly all actives have a fitted effect of over 15% in size. Also: potency is read from the fitted curve at half-maximal effect. A digest of the protocol:
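HEK293T cells carrying luciferase-tagged ATAD5 were given compound or DMSO vehicle and incubated 16 hr at 37C, 5% CO2. Luciferase activity was read after 30 min at room temperature with Amplite; a rise signals genotoxic stress.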

Assay [2] in a line: qHTS assay for small molecule agonists of the p53 signaling pathway - cell viability (AID 651633; calls by dose curve; also: nearly all actives have a fitted effect of over 30% in size; also: potency is read from the fitted curve at half-maximal effect). A digest of the protocol:
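Viability counter-read: CellTiter-Glo luminescence (30 min, room temperature) in the same p53RE-bla plates. These plates had been exposed to compounds for 16 h at 37 C.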

Assay [3] is described as follows: qHTS assay for small molecules that induce genotoxicity in human embryonic kidney cells expressing luciferase-tagged ATAD5 - cell viability (AID 651634; calls by dose curve; also: nearly all actives have a fitted effect of over 25% in size; also: potency is read from the fitted curve at half-maximal effect). A digest of the protocol:
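HEK293T cells carrying luciferase-tagged ATAD5, 2,000 cells/well, exposed to compound for 15.5 hr at 37C. Viability read as live-cell protease activity by CellTiter-Fluor fluorescence after 30 min at 37C.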

Assay [4] can be described thus: qHTS assay for small molecule disruptors of the mitochondrial membrane potential - cell viability (AID 720634; calls by dose curve; also: nearly all actives have a fitted effect of over 20% in size; also: potency is read from the fitted curve at half-maximal effect). The method in brief: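 HepG2 cells, 2,000 per well, attached overnight, then treated 1 hr at 37 C, 5% CO2. Viability read as ATP by CellTiter-Glo luminescence after 30 min at room temperature. Read in the same wells as the m-MPI membrane-potential dye assay.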

Assay [5] in a line: qHTS assay for small molecule disruptors of the mitochondrial membrane potential (AID 720635). Also: potency is read from the fitted curve at half-maximal effect. The method in brief:
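Mitochondrial membrane potential tracked with Mito-MPS dye, red aggregates (ex 540/em 590 nm) against green monomers (ex 490/em 535 nm). Compound treatment 1 hr at 37C, dye 30 min in HepG2.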

The nature of assay [6]: qHTS assay to test for compound auto fluorescence at 590 nm (red) in HepG2 cells (AID 720674). Also: % is scaled to controls: 0 for no effect and ±100 for the full control effect. The method in brief:
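1 hr compound incubation on HepG2 cells, 37 C, 5% CO2; plate read ex 540 nm / em 590 nm; intensities reported as Rose Bengal sodium equivalents.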

The nature of assay [7]: qHTS assay to test for compound auto fluorescence at 535 nm (green) in HepG2 cells (AID 720675). Also: % is scaled to controls: 0 for no effect and ±100 for the full control effect.
Assay [8] is described as follows: qHTS assay to test for compound auto fluorescence at 460 nm (blue) in HEK293 cells (AID 720678). Also: % is scaled to controls: 0 for no effect and ±100 for the full control effect. A digest of the protocol: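 After cell attachment (4-5 hr, 37C), compounds were pinned onto HEK293 monolayers in 10% dialyzed FBS medium. The blue channel (405/460 nm) was read following overnight culture. Equivalency was calculated against triamterene.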
The nature of assay [9]: qHTS assay to test for compound auto fluorescence at 590 nm (red) in HEK293 cells (AID 720679). Also: % is scaled to controls: 0 for no effect and ±100 for the full control effect. A digest of the protocol: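 Plates of HEK293 cells (10% dialyzed FBS) are treated with 23 nL compound or DMSO vehicle after a 4-5 hr attachment period, incubated overnight at 37C, and read for red fluorescence at 540/590nm.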
Assay [10] in a line: qHTS assay to test for compound auto fluorescence at 535 nm (green) in HEK293 cells (AID 720680). Also: % is scaled to controls: 0 for no effect and ±100 for the full control effect.
A short description of assay [11]: qHTS assay to test for compound auto fluorescence at 460 nm (blue) in HEK293 cell free culture (AID 720681). Also: % is scaled to controls: 0 for no effect and ±100 for the full control effect. The method in brief: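 Blue fluorescence (Ex 405/Em 460 nm, triamterene-equivalent) was read immediately after pin transfer of compound or DMSO into medium (DMEM, 10% FBS) without cells.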
Assay [12] is described as follows: qHTS assay to test for compound auto fluorescence at 535 nm (green) in HEK293 cell free culture (AID 720682). Also: % is scaled to controls: 0 for no effect and ±100 for the full control effect. A digest of the protocol: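 Fluorescein serves as the green reference fluorophore; each compound's intrinsic emission at 535 nm (excitation 485 nm) is reported as an equivalent amount of that dye, measured in serum-containing DMEM without cells.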
Assay [13] in a line: qHTS assay to test for compound auto fluorescence at 590 nm (red) in HEK293 cell free culture (AID 720683). Also: % is scaled to controls: 0 for no effect and ±100 for the full control effect. The method in brief:
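Red-channel autofluorescence of compounds in culture medium (DMEM, 10% FBS), no cells, measured at 540/590 nm. Rose Bengal sodium is the reference fluorophore for equivalence.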

A short description of assay [14]: qHTS assay to test for compound auto fluorescence at 535 nm (green) in HepG2 cell free culture (AID 720686). Also: % is scaled to controls: 0 for no effect and ±100 for the full control effect.
Assay [15] is described as follows: qHTS assay to test for compound auto fluorescence at 460 nm (blue) in HepG2 cells (AID 720687). Also: % is scaled to controls: 0 for no effect and ±100 for the full control effect. The method in brief: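 Blue-channel autofluorescence (Ex/Em 405/460 nm, triamterene-equivalent) was measured after 1 hr compound exposure at 37 C, 5% CO2. Cells were HepG2, plated overnight at 37 C in MEM plus 10% FBS.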
The nature of assay [16]: qHTS assay to test for compound auto fluorescence at 460 nm (blue) in HepG2 cell free culture (AID 720685). Also: % is scaled to controls: 0 for no effect and ±100 for the full control effect. A digest of the protocol: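 Compound (23 nL) or DMSO pinned into cell-free MEM with 10% FBS; blue fluorescence read at 405/460 nm excitation/emission, expressed as auto-fluorescence equivalency to triamterene.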
The nature of assay [17]: qHTS assay to test for compound auto fluorescence at 590 nm (red) in HepG2 cell free culture (AID 720684). Also: % is scaled to controls: 0 for no effect and ±100 for the full control effect. The method in brief: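 Steps: dispense MEM/10% FBS medium, no cells; pin compound or DMSO vehicle; read red channel, Ex/Em 540/590 nm. Output given as Rose Bengal sodium equivalents.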
Assay [18] has as its target Glucocorticoid receptor (Homo sapiens) (UniProt P04150). In words: qHTS assay to identify small molecule agonists of the glucocorticoid receptor (GR) signaling pathway (AID 720691; active = well fitted activation curve with a large enough effect in the signal ratio in the repeat runs, not every such curve was filed as active; the % refers to the signal ratio; also: % is scaled to controls: 0 for no effect and ±100 for the full control effect). The method in brief:
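GR-bla HeLa cells carrying a GRE-driven beta-lactamase reporter, exposed to compounds for 18 h at 37 C. Reporter activation read as fluorescence after 2 h with LiveBLAzer B/G FRET substrate at room temperature.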

The target is the same in assay [19]. In words: qHTS assay to identify small molecule antagonists of the glucocorticoid receptor (GR) signaling pathway (AID 720692; active = well fitted inhibition curve with a large enough effect in the signal ratio in the repeat runs, not every such curve was filed as active; the % refers to the signal ratio; also: % is scaled to controls: 0 for no effect and ±100 for the full control effect). A digest of the protocol:
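GR-bla HeLa cells carrying a GRE-driven beta-lactamase reporter received compound after 4 h plating, then dexamethasone (5 nM final). After 18 h at 37C, the FRET substrate was loaded for 2 h at room temperature and fluorescence read.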

Structures are written as SMILES. Values joined by “and” are separate entries in the source; they are usually repeats but may differ in a detail not shown here. Equal entries are not always repeated. Values without a mark were called inactive. Results filed as inconclusive are left out. Active and inactive are the calls of the source. Unless noted, calls follow the shape of the dose curve; as a rule, active = well fitted curve in the direction sought with a large enough effect in the repeat runs; inconclusive = weak or mixed curves; inactive = no such curve, though single readings can be large; an effect the other way counts as inactive or inconclusive.

Chain of Glucocorticoid receptor (Homo sapiens) (P04150 whole entry, looked up): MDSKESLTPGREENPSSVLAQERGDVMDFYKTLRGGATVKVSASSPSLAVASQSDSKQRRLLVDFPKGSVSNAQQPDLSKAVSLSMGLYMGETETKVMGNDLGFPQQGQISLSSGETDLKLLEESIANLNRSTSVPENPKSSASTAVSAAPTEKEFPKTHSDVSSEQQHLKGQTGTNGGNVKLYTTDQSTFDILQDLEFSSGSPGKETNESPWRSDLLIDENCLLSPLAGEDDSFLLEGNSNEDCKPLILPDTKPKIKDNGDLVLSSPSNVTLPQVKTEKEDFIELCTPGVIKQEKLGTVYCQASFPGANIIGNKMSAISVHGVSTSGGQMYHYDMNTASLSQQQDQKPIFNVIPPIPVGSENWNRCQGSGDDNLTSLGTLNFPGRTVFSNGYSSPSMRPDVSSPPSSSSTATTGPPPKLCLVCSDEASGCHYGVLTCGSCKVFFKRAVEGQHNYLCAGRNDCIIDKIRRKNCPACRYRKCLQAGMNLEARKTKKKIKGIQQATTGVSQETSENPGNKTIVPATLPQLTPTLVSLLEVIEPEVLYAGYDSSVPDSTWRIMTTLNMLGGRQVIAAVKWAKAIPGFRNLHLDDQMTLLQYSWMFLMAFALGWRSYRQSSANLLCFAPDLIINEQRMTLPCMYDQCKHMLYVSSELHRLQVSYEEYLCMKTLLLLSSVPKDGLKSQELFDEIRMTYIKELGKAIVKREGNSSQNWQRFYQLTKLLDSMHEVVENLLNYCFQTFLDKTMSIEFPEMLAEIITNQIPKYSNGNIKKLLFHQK

Regarding `C[C@@H]1O[C@@H](O[C@@H]2C=C3CC[C@@H]4[C@H](CC[C@]5(C)[C@@H](c6ccc(=O)oc6)CC[C@]45O)[C@@]3(C)CC2)[C@H](O)[C@H](O)[C@H]1O`, the Potency entry in [1] and in assay [4] was “inactive” each time. For the same compound, the Potency is 7.2 nM (active) in assay [2], 0.0227 µM (active) in [3] and 0.0639 µM (active) in assay [5]. In assay [6], the fluorescence, relative to Rose Bengal is 0.222% [at 18.6 µM]. Further, the fluorescence, % of fluorescein control in assay [7] was -0.0054% [at 18.6 µM]; in [14] it was -0.0466% [at 18.6 µM]. The fluorescence, % of triamterene in [8] is 0.167% [at 18.6 µM]. The fluorescence, % of fluorescent control in [9] was -0.104% [at 18.6 µM]; in [11], 0.328% [at 18.6 µM]; in assay [13], -0.024% [at 18.6 µM]; in assay [15], 0.187% [at 18.6 µM]. The fluorescence, % of fluorescein in assay [10] is 0.0243% [at 18.6 µM]. Moreover, in assay [12], the activity change is 0.0268% [at 18.6 µM].
As for `CCN(CC)C(=S)[S-].CCN(CC)C(=S)[S-].[Zn+2]`, the Potency in assay [1] was 5.4 µM (active); in assay [2], 4290 nM (active); in [3] it was 15.2 µM (active); in [5] it was 3.41 µM (active). For the same compound, the Potency entry in assay [4], in assay [8], in assay [11], in [16] and in [15] was “inactive” each time. Further, the compound was called inactive in [6], in assay [7], in assay [9], in assay [10], in [12] and in assay [13]. Also, the result in assay [14] was inactive.
Consider `O=S(=O)(c1ccc(Cl)cc1)c1ccc(Cl)cc1`, for which the Potency entry in assay [1], in assay [2], in [3], in assay [8], in assay [11] and in assay [16] was “inactive” throughout. Further, the Potency result in [15] and in assay [18] was “inactive” in each case. Moreover, the Potency in assay [5] was 4.92 µM (active). For the same compound, the result in [6], in assay [7], in [9], in assay [10], in [12] and in [13] was inactive. Moreover, the call in assay [17] and in assay [14] was inactive.
For `CC(=O)C(Cl)(Cl)Cl`, the Potency entry in assay [1], in [2], in assay [8], in assay [11], in assay [16] and in assay [15] was “inactive” in each case. Further, the Potency in assay [3] was 13.2 µM (active); in [4], 0.209 µM (active); in [5] it was 0.743 µM (active). The outcome in [6], in assay [7], in assay [10], in assay [12], in assay [13] and in assay [17] was inactive. Moreover, the compound was classed as inactive in assay [14].
On to `COP(=O)(OC)SCn1c(=O)oc2cc(Cl)cnc21`, for which the Potency entry in assay [1], in assay [2], in assay [3], in assay [4], in assay [8] and in assay [11] was “inactive” in each case. The Potency entry in assay [15] and in assay [18] was “inactive” throughout. Further, the outcome in assay [6], in [7], in assay [9], in [10], in assay [12] and in assay [13] was inactive. The outcome in [17] and in assay [14] was inactive.
In the case of `CC1CCC(C(C)C)C(OC(=O)c2ccccc2N)C1` (stereo not drawn), the Potency entry in assay [1], in assay [3], in assay [8], in assay [11], in [15] and in [19] was “inactive” in each case. Moreover, the Potency in assay [2] was 26.6 µM (active) and 60.3 µM (active); in assay [5] it was 13.3 µM (active) and 17 µM (active). The result in [6], in assay [7], in assay [9], in assay [10], in assay [12] and in [13] was inactive. The result in [17] and in assay [14] was inactive.
Regarding `O=C(CCCN1CCC2(CC1)C(=O)NCN2c1ccccc1)c1ccc(F)cc1`, the Potency result in [1], in [2], in assay [3], in assay [4], in [8] and in assay [11] was “inactive” in each case. Further, the Potency entry in assay [16], in assay [15], in assay [18] and in assay [19] was “inactive” in each case. Besides, in [5], the Potency was 3.35 µM (active). Moreover, the compound was called inactive in [6], in [7], in assay [10], in assay [12], in [13] and in assay [14].
